# Test results published in ChEMBL document CHEMBL3988442, “University of Dundee, Small-Polar-MMV Screening Library” (2021).
# The whole screen tested about 48,000 compounds, of which about 13,000 (27%) showed an effect of 50% or more. The list shows a part of the results.
# Test system: Wolbachia pipientis
# Experiment: Anti-Wolbachia Cell-Based Screen
# Type: functional
# Design: scale not given: in the data most compounds retested in dose-response had high values
# Conditions: 5 µM
row,SMILES,Percent Effect [%]
1,CCCc1nc(C)cc(NCc2ccc(S(N)(=O)=O)cc2)n1,98.3
2,CCC1c2ccccc2CCN1C(=O)c1ccc(OC)nn1 (stereo unspecified),-4.117
3,CCOc1cc(CNCCCn2ccnc2)cc(Cl)c1OC,-2.323
4,Cn1cccc1C(=O)NCc1cn2c(n1)CN(Cc1cccnc1)CC2.O=C(O)C(F)(F)F.O=C(O)C(F)(F)F,-5.868
5,COc1cc(CN2CCCC2)ccc1OC12CCCN(CC1)C2 (stereo unspecified),119.4
6,CCOc1cc(C)nc(N2CCN(C(=O)c3ccc[nH]3)CC2)n1,-4.872
7,COCCN1CC2(CCCN(Cc3cc(=O)c(OC)co3)C2)CCC1=O (stereo unspecified),3.181
8,Cc1cccc2nc(CSCc3nnnn3C(C)C)cn12,-17.34
9,Cc1cccc(C(=O)N2CCCN(CCCSCC#N)CC2)c1,95.07
10,CCn1cnnc1C1CCN(C(=O)c2ccc(Cl)cc2OC)CC1,99.28
11,CCOc1ccccc1-n1c(CNC)n[nH]c1=O,-1.505
12,O=C(CCc1cn[nH]c1)N1C[C@@H](CN2CCCCCC2)[C@@H](CO)C1,3.932
13,CC1(c2ccccc2)CCC(=O)N(CCN2CCOC2=O)C1 (stereo unspecified),-0.3831
14,CO[C@H]1COCCN(C(=O)c2ccc(F)cc2)C1,0.8542
15,CN(CC(=O)Nc1ccc(Br)cn1)C(=O)Cc1ccc(O)cc1,-6.927
16,O=C(NC1CC1)N1CCC2(CC1)C(=O)NCCN2Cc1ccccc1.O=C(O)C(F)(F)F,-18.73
17,NC(=O)CN(CC1CCOC1)C1CC1 (stereo unspecified),12.45
18,Cc1ccc(-c2ncc(C(=O)NCCNC(=O)C(C)C)s2)c(C)c1,-1.458
19,CCN1CCC(NC(=O)CN2CCCCC2Cn2cccn2)CC1 (stereo unspecified),8.022
20,CCc1nnc2n1CCN(C(=O)c1cnc3c(cnn3C(C)C)c1)C2,-2.522
21,O=S1(=O)C[C@@H]2[C@H](C1)N(Cc1cc(Cl)cc(Cl)c1)CCN2CCO,13.48
22,C/C(NC(=O)c1cccs1)=C1\C(=O)C[C@@H]2[C@H]1C2(C)C,112.6
23,Cc1nc(C)n(CC2CCCN(CCC(=O)N3CCCCC3)C2)n1 (stereo unspecified),-10.32

row,SMILES,Percent Effect [%]
1,Cc1ccc(C(=O)N2CCc3ncccc3C2)cc1N1CCNC1=O,0.3953
2,CC(C)C(=O)NC1COC2(CCN(C(=O)c3ccc[nH]3)CC2)C1 (stereo unspecified),3.438
3,Cc1ccc(OCCN2CCC(c3nc(C)n4c(C)csc34)CC2)cc1,140.7
4,Cn1ncc(C(=O)OCC2CC(=O)N(c3ccccc3)C2)c1C(F)F (stereo unspecified),-5.382
5,O=C(O)CNc1cc(-c2nccnc2N2CCCC2)c2cc[nH]c2n1,94.3
6,CCC1COCCN1C(=O)CNC(=O)c1ccc2c(c1)CCC2 (stereo unspecified),-1.675
7,CC(=O)c1ccc(Cl)c(Cl)c1OCC(=O)NC(C)C,-9.893
8,CCCNC(=O)COc1ccc(C)cn1,4.173
9,CCC(Nc1nccc(C2CCCC2)n1)c1ccccn1 (stereo unspecified),15.43
10,COCCN1CCC(CNC(=O)c2cc(Cl)c[nH]2)CC1,92.15
11,O=C(O)C(F)(F)F.O=C(c1ncccn1)N1C[C@H]2CCC[C@@]2(COCc2cccnc2)C1,0.3809
12,CC(=O)Nc1cccc2c1ccn2CC(=O)NC(C)C,119.7
13,Cn1ccnc1CN1CCN(c2ncnc3ccsc23)CC1,8.989
14,COCCC1(CO)CCCN(Cc2ccncc2)C1 (stereo unspecified),-9.658
15,CCCN1CCC(CNC(=O)C2(c3cc(C)cc(C)c3)CCC2)C1 (stereo unspecified),132
16,Cc1nnc(C(C)N2CCCN(Cc3ccc(F)cc3)CC2)o1 (stereo unspecified),92.55
17,O=C1CC[C@H]2CN(c3ncc(F)cn3)CC[C@H]2N1CCc1c[nH]cn1,-5.494
18,O=C(NCC1CC1)C1CN(C(=O)c2cccnc2)CC12CCOCC2 (stereo unspecified),0.4189
19,N#CCCN(CC1CCOC1)Cn1ccc(-c2cccs2)n1 (stereo unspecified),-0.2132
20,Cc1nc(C)n(C2CCCN(C(=O)COc3cccc(C#N)c3)C2)n1 (stereo unspecified),83.98
21,CCCN(Cc1cnn(C)c1)S(=O)(=O)c1cc(C)cc(F)c1,91.35
22,Cn1cc(CN2C[C@@H]3CN(C(=O)c4cccn4C)CCO[C@@H]3C2)cn1,94.4
23,C=Cn1ncc(CN2C[C@@H]3CCCN3C[C@@H]2Cc2ccccc2)c1C,-5.258

row,SMILES,Percent Effect [%]
1,O=C(O)C(F)(F)F.O=C(O)C(F)(F)F.O=C(O)c1cc2c(nc1-c1ccoc1)CCN(Cc1ccco1)CC2,4.884
2,O=C(Nc1cnc2n1CCCC2)c1cccc(NC(=O)C2CCCC2)c1,10.86
3,O=C(NC1CC1)N1Cc2[nH]nc(COc3cccnc3)c2C1.O=C(O)C(F)(F)F,-0.5105
4,CNc1cc(CNC(=O)c2ccncc2)nc(-c2ccncc2)n1,109.4
5,COC(C)C(=O)Nc1cc(C(=O)N2CCSCC2)ccc1C (stereo unspecified),-22.96
6,Cc1cc(C)nc(CCNc2nccc(CCC(F)(F)F)n2)n1,-9.076
7,CCC[C@H]1CN(C2CCOCC2)C[C@@H]1NC(=O)CCc1cnccn1,-6.675
8,Cn1cnnc1CC1CCN(Cc2c(Cl)cncc2Cl)CC1,-0.137
9,O=S(=O)(CC1CCCCC1)NCc1ccnc(O)c1,-10.25
10,Cc1n[nH]c(C)c1NC(=O)CN1CCCC(CNC(=O)C(C)(C)C)C1 (stereo unspecified),3.245
11,Cc1cc(C(=O)N(C)C2CCS(=O)(=O)C2)c2ccc(F)cc2n1 (stereo unspecified),-24.13
12,Cc1cc(NC(=O)CCN2CCCC2Cn2cncn2)no1 (stereo unspecified),7.653
13,COc1ccc(NC(C)=O)cc1OCc1cccnc1,0.9629
14,O[C@@H]1C[C@@H](c2nc(-c3cccnc3)no2)N(C2CCOCC2)C1,9.041
15,O=c1n(Cc2cccc(F)c2)nc2ncccn12,124.9
16,COc1ccc2c(c1)c(-c1nc(N(C)C)ncc1CN)cn2C,69.63
17,O=c1cc(CNS(=O)(=O)C2CC2)nc2n1CCCNC2,10.88
18,COCc1ccccc1NC(=O)[C@@H]1CCCN1C(=O)c1ccco1,6.983
19,CSCC(=O)N1CCc2nc(C)nc(NCc3ccccc3)c2CC1,-12.22
20,Cc1ncccc1Oc1nccnc1C1CCN(S(C)(=O)=O)CC1,120.9
21,c1cc2c(cc1CSCc1noc(C3CC3)n1)OCCO2,98.07
22,Cc1cnc2n(c1=O)C(CC(=O)NCc1ccc(Cl)cc1)CS2 (stereo unspecified),120.8
23,O=C(c1ccc2c(c1)CCCC2)N1CCCC(n2cncn2)C1 (stereo unspecified),100.2

row,SMILES,Percent Effect [%]
1,CN1CCc2c(CNc3ncccn3)n[nH]c2C1.O=C(O)C(F)(F)F,-10.34
2,CCc1noc(CS(=O)(=O)Cc2ccccc2Cl)n1,-7.562
3,CC(=O)N1CCC(Oc2cccc(C#N)c2)CC1,-7.429
4,Cc1cc(C)n(C2CCCN(C(=O)C3=NN(C)C(=O)CC3)C2)n1 (stereo unspecified),-1.412
5,O=C(CCn1cncn1)NCCOc1cccc(Cl)c1,114.1
6,Cc1ccc(C(=O)N(C)CC(=O)N2CCCC2)c(C)c1,-3.926
7,Cc1c(C(C)NC(=O)Nc2ccccc2F)cnn1C (stereo unspecified),3.461
8,Cc1nc(C2CCCN2CCc2ccccn2)no1 (stereo unspecified),0.4664
9,CNS(=O)(=O)c1cccc(C(C)NCc2ccccc2OC)c1 (stereo unspecified),-4.064
10,CC(C)COC(C)C(=O)NCc1ccccc1Cn1ccnc1 (stereo unspecified),-1.115
11,COC(=O)CC(NC(=O)CCn1cccn1)c1ccc(C)cc1 (stereo unspecified),-17.18
12,Cc1nc(C)n(CC2CCCN2CC(=O)Nc2cc(C(C)C)no2)n1 (stereo unspecified),-1.165
13,COc1ccc(-n2ncc(C(C)NC3CCOCC3)c2C)cc1 (stereo unspecified),-6.318
14,CC(C)CN1C(=O)C2(CCN(Cc3ccc(F)cc3)C2)c2ccccc21 (stereo unspecified),132
15,O=C1CCC(c2nc(C3CCN(C(=O)C4CC4)CC3)no2)N1 (stereo unspecified),107.7
16,O=C(O)c1cncc(Cc2ccc(F)cc2)c1,214.7
17,Cc1nc(-c2cc(Cl)cc3c2OC(CN)C3)c[nH]1 (stereo unspecified),-15.93
18,Cc1cc(-c2cnc(NC3CC3)nc2-c2ccoc2C)on1,65.28
19,Cc1csc(CN2CC(CO)Oc3ccccc32)n1 (stereo unspecified),-31.8
20,CNC(=O)[C@@H]1C[C@@H](NC(=O)CCCc2cccs2)CN1C1CCOCC1,-14.74
21,CCCc1nc(C)cc(NC(C)Cc2cnccn2)n1 (stereo unspecified),10.99
22,CCCn1nc(C)c(CNC(=O)C2COc3c(cccc3OC)C2)c1C (stereo unspecified),-7.419
23,CNC(=O)c1cccnc1N1CCN(Cc2ccccc2)C(CCO)C1 (stereo unspecified),-3.747

row,SMILES,Percent Effect [%]
1,CC(C)[C@H]1COC(=O)N1CC(=O)N1CCCN(C(=O)c2ccoc2)CC1,-24.24
2,CCc1nnc2n1CCN(C(=O)c1cc3ccc(C)cc3[nH]1)C2,95.03
3,Cc1ccc(C(=O)N2CCc3ncc(Cn4cccn4)n3CC2)o1,95.36
4,COC1CCN(C(=O)C2CCCC2)CC(=O)N(C)c2ccccc21 (stereo unspecified),111
5,Fc1ccc(CN2CCCCC2Cn2cncn2)c2ncccc12 (stereo unspecified),6.637
6,O=C(COC1CCCC1)N1C[C@@H]2COC[C@]2(COc2cccnc2)C1.O=C(O)C(F)(F)F,91.64
7,Cc1nn(C)c(C)c1S(=O)(=O)N(C)Cc1nn(C)c(Cl)c1Cl,-26.42
8,O=C(O)C(F)(F)F.O=C(c1cocn1)N1C[C@@H]2CN(Cc3ccco3)CCO[C@@H]2C1,-2.402
9,COCCCNC(=O)NCc1ccc(C)cc1,9.073
10,CC(=O)Nc1nc(C2CCN(C(=O)Cc3ccccc3)CC2)cs1,87.03
11,CN(C(=O)CSc1ncc[nH]1)c1ccccc1,93.6
12,CNC(=O)[C@H]1C[C@@H]2CN(C(=O)c3cnc(C)cn3)C[C@@H]2N1C,18.09
13,COCCN1CCc2onc(C(c3ccccc3)c3ccccc3)c2C1,19.48
14,c1cnnc(N2CCCC2CNCc2nc(C3CC3)no2)c1 (stereo unspecified),6.175
15,CN(C)c1cc(CNC(=O)Nc2nnc(C3CC3)s2)ccn1,137.2
16,O=C(CCc1ccco1)NCC1CCCN1c1cccnn1 (stereo unspecified),2.662
17,CC(C)NC(=O)N1CC[C@@H]2CN(Cc3cccc(Cl)c3)S(=O)(=O)[C@@H]2CC1,-12.85
18,COC(=O)N1CCN(c2ncnc3nc(C)cc(C)c23)CC1,98.52
19,COCc1ccc(C(=O)N2CCC(c3nccn3CC3CC3)CC2)o1,-37.93
